High-throughput results (PubChem)
RORgamma inh – blocks mouse ROR gamma transcriptional activity; P51450; Drosophila S2 Gal4-RORgamma UAS-luciferase reporter, 20 h; Potency, µM (series often up to 53.6 µM), for the others: at the top dose activity change, negative = inhibition, hits mostly inhibitors; 310,000 compounds, 5.4% hits; AID 2551; further: nearly all actives have a fitted effect of over 60% in size
Target sequence (P51450 whole entry, looked up, the tested form may be a part): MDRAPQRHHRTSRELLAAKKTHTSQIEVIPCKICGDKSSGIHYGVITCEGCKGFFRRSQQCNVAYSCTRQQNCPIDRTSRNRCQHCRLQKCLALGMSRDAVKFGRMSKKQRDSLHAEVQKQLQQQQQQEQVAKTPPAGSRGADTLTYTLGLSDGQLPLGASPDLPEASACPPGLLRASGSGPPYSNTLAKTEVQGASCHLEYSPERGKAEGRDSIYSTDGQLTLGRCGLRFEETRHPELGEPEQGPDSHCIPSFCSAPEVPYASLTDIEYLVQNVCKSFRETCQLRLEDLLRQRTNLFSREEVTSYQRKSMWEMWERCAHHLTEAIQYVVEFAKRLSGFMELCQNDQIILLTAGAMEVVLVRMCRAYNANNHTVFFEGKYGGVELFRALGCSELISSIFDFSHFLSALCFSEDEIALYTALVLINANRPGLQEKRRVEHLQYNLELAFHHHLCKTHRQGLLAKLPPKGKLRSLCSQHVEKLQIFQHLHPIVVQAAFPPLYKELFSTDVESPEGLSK
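Stable Schneider cell line, Gal4 DNA-binding domain fused to ROR gamma, UAS-luciferase. Cmpd 1 hr RT → CuSO4 700 uM final → 20 hr RT → luciferase reagent 10 min → luminescence.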
TDP1 cell noCPT – qHTS for Inhibitors of human tyrosyl-DNA phosphodiesterase 1 (TDP1): qHTS in cells in absence of CPT; DT40 Tdp1-/- hTDP1 cells, no CPT, ATP luminescence, 48 h; Potency, µM (highest dose often 46.2 µM), without a hit: at the top dose activity change, negative = growth inhibition, usual class: inhibitors; 420,000 compounds, 15% hits; further: nearly all actives have a fitted effect of over 55% in size
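Stably hTDP1-transfected Tdp1-null chicken DT40 cells were treated with library compounds minus camptothecin and grown for at least 48 hr at 37 °C, after which cellular ATP was quantified by luminescence.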
ELG1 repair inh – ELG1-dependent DNA repair inhibition; HEK293T ELG1-luciferase reporter, luminescence, 16 h; DNA damage induced by 5-fluorouridine; Potency, µM (highest dose often 46.1 µM), for inactives: top-dose activity change, negative = inhibition, hits mostly inhibitors; 330,000 compounds, 2.3% hits; AID 504467; further: nearly all actives have a fitted effect of over 55% in size
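In this reporter screen, reduction of luminescence relative to DMSO vehicle indicated activity. Compounds and 5-fluorouridine were added together to 2,000 cells per well, incubated for 16 hr at 37 °C, then developed with ONE-Glo.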
VP16 counter – Gal4-VP16 reporter inhibition counter-screen. Drosophila S2 Gal4-VP16 UAS-luciferase, luminescence, 20 h. Potency, µM (titrated, usually from 53.6 µM), for inactives: top-dose activity, negative = inhibition, usual class: inhibitors. 310,000 compounds, 3.5% hits;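 further: Gal4-VP16 expression switched on by copper sulfate through the metallothionein promoter; nearly all actives have a fitted effect of over 50% in size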
ALOX12 inh – blocks human arachidonate 12S-lipoxygenase; purified 12hLO, xylenol orange hydroperoxide absorbance; 580,000 compounds, 1.1% hits; AID 1671190; Potency, µM (series often up to 108 µM), for inactives: at the highest dose activity change, negative = inhibition, hits mostly inhibitors
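Purified human 12hLO at 150 nM in 25 mM Hepes, 0.01% Triton X-100, pH 7.0, preincubated 15 min at room temperature with compound. Reaction started with 40 uM arachidonic acid, 30 min at room temperature. Hydroperoxide measured by Fe-xylenol orange, 573/405 nm absorbance ratio.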
TDP1 cell CPT – DT40-hTDP1 cell growth loss with CPT | chicken DT40 Tdp1-/-;hTDP1 cells + 20 nM CPT, ATP luminescence, 48 h | Potency, µM (doses to about 46.2 µM), for inactives: top-dose activity change, negative = growth inhibition, most hits filed as inhibitors | 420,000 compounds, 12% hits; further: nearly all actives have a fitted effect of over 55% in size
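Chicken DT40 Tdp1-/- cells complemented with human TDP1, 400 cells/well, exposed to compounds plus 20 nM camptothecin for at least 48 h at 37 C; viability read as ATP content by CellTiter-Glo luminescence.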
Active calls of the source: *; u = inconclusive; x = no result shown; [ ] = dose if it differs, or a comment. Rows were chosen to be rich in hits. Some 15% of all compounds tested hit in one or more screens of this group. The call rests on the fitted dose curve; in most records, active means well fitted curve in the direction sought with a large enough effect; inconclusive means small, poorly fitted or top-dose-only effect, or another doubt; inactive means no such curve, though single readings can be large; an effect the other way counts as inactive or inconclusive. On the % scale 0 is the no-effect control and ±100 the full control effect; potency means the concentration at half of the fitted maximal effect.

SMILES	RORgamma inh	TDP1 cell noCPT	ELG1 repair inh	VP16 counter	ALOX12 inh	TDP1 cell CPT
COc1ccc(C(=O)N[C@H](C(=O)Nc2nc3c(s2)CCCC3)C(C)C)cc1	41.3%	23.1µM*	-0.2%	-2.2%	u	u
COc1ccc(CN(C)C(=O)c2ccccc2OCc2c(C)noc2C)c(OC)c1	x	-16.9%	-22.4%	x	11.8%	-13.7%
CC1CC(=O)Nc2ccccc2N1C(=O)CSc1ccc2ccccc2n1 (configuration not stated)	x	u	-5.6%	x	186.8%	16.4µM*
Cc1ccc(OCC(O)Cn2nnc(-c3cccnc3)n2)c(C)c1 (configuration not stated)	x	x	x	x	2.3%	x
COc1ccc(N(CC(=O)Nc2nc3ccc(C)cc3s2)S(=O)(=O)c2c(C)nn(C)c2C)cc1	-0.3%	u	18.4µM*	-7.4%	31.7%	u
O=C1CCN(Cc2ccccc2)C=C1c1ccc(C(F)(F)F)cc1	x	u	4.8%	x	u	u
COc1cc2c(NC3CCN(C)CC3)nc(N3CCCCC3)nc2cc1OCCCN(C)C	x	10µM*	x	x	x	3.98µM*
CC(C)n1c(-c2ccccc2)nc(=S)c2c1CCCC2	u	x	-6.8%	-6.3%	u	x
CN(C)S(=O)(=O)c1ccc(NC(=O)CN2CCN(c3ccccc3O)CC2)cc1	x	x	x	x	-16.6%	x
COc1cc(C(=O)Sc2ccc(Cl)cc2)cc(OC)c1OC	u	11.6µM*	-9.3%	u	0.0%	13µM*
COC(=O)c1ccc(C)c(NC(=O)COC(=O)c2ccc(OC)cc2)c1	x	x	x	x	13.9%	x
O=C(CCc1cc(Cl)no1)N(CCS(=O)(=O)N1CCOCC1)Cc1ccccn1	x	x	x	x	7.94µM*	x
CC(C)CN1C(=O)c2cccn2CC1CNC(=O)c1ccc(F)cc1 (configuration not stated)	x	x	x	x	35.2%	x
CCCNC(=O)NC(=O)CSc1cc(C)c2ccccc2n1	x	x	x	x	-28.3%	x
CC(C)c1nc2nccc(-c3cccs3)n2n1	x	x	x	x	13.3%	x
CC1=NN2C(=N)/C(=C\c3cc(C)n(Cc4ccccc4)c3C)C(=O)N=C2S1	11.7%	25.9µM*	u	-6.2%	189.8%	-7.4%
Oc1c(N=NC(=S)Nc2ccccc2F)c2ccccc2n1Cc1ccc(Cl)cc1	3.98µM*	5.8µM*	u	-14.0%	-23.3%	4.61µM*
CCC1(C)NC(=O)N(NC(=O)CCCc2c[nH]c3ccccc23)C1=O (configuration not stated)	x	x	x	x	-0.9%	x
O=C(OCc1cccc(F)c1)c1ccc(C2Nc3ccccc3S(=O)(=O)N2)cc1 (configuration not stated)	x	x	x	x	15.7%	x
Cc1ccc(NC(=O)CN(C)CC(=O)Nc2ccc(N3CCOCC3)cc2)cc1F	-4.8%	u	u	2.4%	u	-30.0%
CSc1nnc(C(C)(C)C)c(=O)n1/N=C/c1c(O)ccc2ccccc12	10µM*	-4.0%	7.7%	u	15.1%	6.4%
Cc1ccccc1Cn1c(O)c(N=NC(=S)Nc2ccccc2F)c2ccccc21	2.51µM*	6.51µM*	5.8µM*	u	-7.0%	5.8µM*
Cc1cc(NC(=O)CN2C(=O)c3cccnc3Sc3ccccc32)ccc1Br	x	23.1µM*	x	x	1.1%	u
COc1ccc(C(=O)N2CCC(c3nc(-c4ccc(S(=O)(=O)N5CCCC5)cc4)no3)CC2)cc1	x	20.6µM*	x	x	-13.9%	23.1µM*
Cc1nn(-c2ccccc2)c(OC(=O)C(C)C)c1Sc1ccc(Cl)cc1	x	10.3µM*	x	x	u	u
SMILES	RORgamma inh	TDP1 cell noCPT	ELG1 repair inh	VP16 counter	ALOX12 inh	TDP1 cell CPT
CCCCCCn1c(C(C)O)nc2ccccc21 (configuration not stated)	-19.0%	u	0.2%	6.5%	34.1%	u
O=C(ONc1ccc(N=NC(=O)c2ccccc2O)cc1)c1ccccc1	7.08µM*	6.51µM*	u	5.7%[0.365 µM]	u	7.31µM*
O=C1/C(=C\c2ccc(O)c(O)c2)Oc2cc(O)ccc21	-23.1%	x	x	u	x	x
COc1ccc(C(=O)Nc2nc(-c3ccc([N+](=O)[O-])cc3)c(-c3ccccc3)s2)cc1	x	7.31µM*	x	x	57.5%	8.2µM*
COC(=O)CC1COc2ccccc2N1C(=O)c1cccc(Cl)c1 (configuration not stated)	27.2%	u	4.2%	-2.3%	-19.6%	-19.8%
Cc1cccc(OCCCn2c(=O)sc3ccccc32)c1	8.91µM*	-22.4%	u	-24.2%	3.3%	-2.3%
COc1ccc(NC(=O)[C@@H]2C[C@H](c3cccc(C(F)(F)F)c3)N(Cc3cnn(C)c3)C2)cc1	x	x	x	x	7.0%	x
CN(C)c1ccc(/C=C/C(=O)c2ccccc2)cc1[N+](=O)[O-]	u	-29.5%	u	u	-7.8%	1.8%
COc1cccc(C(C(=O)NC2CCCCC2)N(C(=O)c2ccco2)c2ccccc2OC)c1 (configuration not stated)	17.5%	11.6µM*	0.4%	-10.8%	1.0%	u
COc1cc(C(=O)NC(C)c2cccc3ccccc23)cc(OC)c1OC (configuration not stated)	85.2%	20.6µM*	-7.4%	9.1%	u	u
CC(C)CCNC(=O)c1cc(-c2ccc(Br)s2)nc2ccccc12	x	u	x	x	-22.4%	14.6µM*
CC(=O)N1CCSc2ccc(S(=O)(=O)Nc3ccc(C)cc3)cc21	37.1%	-16.0%	-2.1%	-12.2%	-18.9%	u
C#CCNC(=O)[C@H]1C[C@@H](O)[C@H](O)[C@@H]2N=C(Nc3cccc(C(F)(F)F)c3)S[C@@H]21	x	x	x	x	-7.3%[176 µM]	x
CCOc1cc(C2C3=C(CC(C)(C)CC3=O)OC3=C2C(=O)CC(C)(C)C3)ccc1OC(C)=O	x	x	x	x	73.0%	x
COc1ccccc1CNC(=O)c1cc2cccc3c2n1CCS3	x	u	x	x	-19.8%	18.4µM*
Cc1ccc(NC(=O)C(=O)c2c[nH]c3ccccc23)c(C)c1	x	x	x	x	-0.9%	x
Cn1nccc1C(=O)NCC1CCCCC(=O)N1 (configuration not stated)	x	x	x	x	5.5%	x
O=C(NCc1ccco1)c1ccc2c(c1)N(Cc1ccc(F)cc1)C(=O)c1ccccc1S2(=O)=O	x	14.6µM*	x	x	-25.9%	u
CCN(c1ccccc1)S(=O)(=O)c1ccc(C(=O)N(C)CCc2ccc(OC)c(OC)c2)cc1	12.5%	20.6µM*	u	-11.8%	-8.8%	u
